Assay outcomes deposited in PubChem BioAssay by several laboratories.
An excerpt weighted towards active compounds, which were near 27% of everything screened.
sEH inhibitor: soluble epoxide hydrolase (human) inhibition; inhibition, % at 2 µM; hit rate 0.34% among 91,000; P34913; recombinant human sEH enzymatic activity assay; in the data active = inhibition above about 80%
Target sequence (P34913 whole entry, looked up): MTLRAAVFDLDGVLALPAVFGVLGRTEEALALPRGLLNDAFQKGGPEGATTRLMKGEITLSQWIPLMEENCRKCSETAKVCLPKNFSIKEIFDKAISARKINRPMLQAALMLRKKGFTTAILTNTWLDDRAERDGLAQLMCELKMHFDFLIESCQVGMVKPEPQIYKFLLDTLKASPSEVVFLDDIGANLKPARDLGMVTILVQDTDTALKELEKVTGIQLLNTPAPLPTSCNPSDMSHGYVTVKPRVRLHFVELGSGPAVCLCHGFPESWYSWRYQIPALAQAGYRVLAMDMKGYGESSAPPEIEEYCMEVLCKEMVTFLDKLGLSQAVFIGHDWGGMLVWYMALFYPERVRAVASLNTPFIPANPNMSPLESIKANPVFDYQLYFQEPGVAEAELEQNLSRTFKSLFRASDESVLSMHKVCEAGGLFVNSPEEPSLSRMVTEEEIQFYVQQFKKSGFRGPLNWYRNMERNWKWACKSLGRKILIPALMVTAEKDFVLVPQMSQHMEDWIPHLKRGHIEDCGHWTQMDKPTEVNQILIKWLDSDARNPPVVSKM
sEH act: soluble epoxide hydrolase (human) activation | P34913 | purified human sEH enzymatic activity, activator screen | activation, % at 2 µM | hit rate 0.04% among 91,000; in the data active = activation above about 37%
CYP2C19 inhib: inhibitors of human CYP2C19; CYP2C19 Supersomes, luciferin-H EGE luminescence, 30 min; hit rate 21% among 96,000; inhibition, % at 5 µM;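 active = CYP2C19 inhibition above a set limit at 5 µM in the primary screen, cut at about 50% in these data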;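 also: plate controls were negative control wells for no effect and 2.5 mM tranylcypromine positive control for full effect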
CYP2C9 act: activators of human CYP2C9 | recombinant CYP2C9, luciferin-H conversion, luminescence; active compounds read high; factor 1 = untreated enzyme, 0 = blocked | activation factor at 5 µM | hit rate 1.4% among 96,000;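 active = activation factor of 2 or more for CYP2C9 at a 5 µM dose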;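 also: 0 = sulfaphenazole-blocked wells and 1 = vehicle-only wells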
CYP2C9 inh: human CYP2C9 inhibition; CYP2C9 Supersomes, luciferin-H conversion, luminescence; hit rate 20% among 96,000; AID 777; P11712; inhibition, % at 5 µM;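 active = blocking of liver enzyme CYP2C9 beyond about 50% at 5 µM, limit read from the data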
CYP2C19 activ: increases human CYP2C19 enzyme activity; recombinant CYP2C19, luciferin-H EGE luminescence; active compounds read high; 0 = fully inhibited enzyme, 1 = untreated enzyme; P33261; activation factor at 5 µM; 96,000 tested, under 10 active; AID 1025;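 active = activation factor of at least 2 at 5 µM in the primary screen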;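 also: 0 = wells with 2.5 mM tranylcypromine and 1 = vehicle-only wells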
* marks the source's active call; other numbers are inactive results; / = no result given.

SMILES | sEH inhibitor | sEH act | CYP2C19 inhib | CYP2C9 act | CYP2C9 inh | CYP2C19 activ
COc1nc(-c2ccncc2)nc2ccccc12 | -20.9 | 19.5 | 74.0* | 0.3 | 71.7* | 0.3
COc1ccccc1NC(=O)CN1CCN(C2c3ccccc3-c3ccccc32)CC1 | -5.8 | 6.1 | 80.6* | 0 | 95.6* | 0.2
COc1ccc(-c2nc3ccccc3n2Cc2ccccc2)cc1 | -2.9 | 1.6 | 76.2* | 0 | 95.9* | 0.2
Cc1cccc(C)c1NC(=O)CSc1nc(COc2ccccc2)nc2ccccc12 | 6.1 | -8.0 | 66.3* | 0.1 | 89.6* | 0.3
COC(=O)C1=C(C(=O)OC)SC(=C2C(=S)C(C)(C)N(C(=O)CC(C)C)c3ccccc32)S1 | -3.7 | 0.1 | 69.8* | 0.7 | 29.0 | 0.3
CCc1ccc2[nH]c(=O)c(CN(Cc3ccc4c(c3)OCO4)C(=O)c3ccco3)cc2c1 | 9.7 | -8.7 | 5.3 | 0.9 | 14.9 | 0.9
O=C(Nc1ccccc1C(=O)Nc1ccc2c(c1)OCO2)c1cccs1 | -1.5 | 3.4 | -3.7 | 0.5 | 45.7 | 1
CC(C)C(=O)Nc1ncc(C(F)(F)F)cc1Cl | 5.3 | -1.9 | -7.5 | 0.9 | 7.1 | 1.1
O=P1(O)C=C(c2ccccc2)NC(c2ccccc2)=C1 | -2.5 | 4.6 | -0.9 | 1 | -0.6 | 1
CN1CCc2c(sc3c2C(=O)NC(c2ccco2)N3)C1 (centres undefined) | -12.4 | 11.8 | -2.6 | 1 | -4.7 | 1
Cn1c(SCc2cccc3ccccc23)nnc1-c1ccco1 | 3.5 | -0.7 | 83.2* | 1.4 | -40.0 | 0.2
CN(CC(=O)N1CCCCC1)S(=O)(=O)c1cccc2cccnc12 | / | / | 3.4 | 2.1* | -105.1 | 1
CC12CCC(C(=O)N3CCN(c4ccccc4)CC3)(CC1=O)C2(C)C (centres undefined) | 3.2 | -4.5 | 53.7* | 0.9 | 12.8 | 0.5
CCNC(=O)CSc1nnc(-c2cccc(S(=O)(=O)N(CC)CC)c2)n1CCc1ccccc1 | 10.7 | -13.1 | -17.1 | 0.9 | 11.6 | 1.2
CSc1ccc(C2C(C#N)=C(N)Oc3cc4c(cc32)OCO4)cc1 (centres undefined) | -14.3 | 13.5 | 8.2 | 0.8 | 23.1 | 0.9
Cc1ccc(C)c(OCC(O)CN2CCCCC2C)c1 (centres undefined) | -8.2 | 8.8 | 52.7* | 1.1 | -9.8 | 0.5
COc1cccc(CNC(=O)CCS(=O)(=O)c2cccc3nsnc23)c1 | 15.4 | -16.9 | 64.0* | 1.3 | -33.1 | 0.4
COc1cc2cc(C(c3nnnn3C3CCCCC3)N(C)C3CCCCC3)c(=O)[nH]c2cc1OC (centres undefined) | / | / | 62.4* | 0.5 | 50.5* | 0.4
CCOc1ccc(C(C)NC(=O)CCC(=O)O)cc1 (centres undefined) | / | / | 2.2 | 0.9 | 7.6 | 1
COc1cc(C)c(C(N)=O)c(OC)n1 | / | / | -24.0 | 1.3 | -26.1 | 1.2
Cc1cc(C)c(NC(=O)CS(=O)CC(=O)NC2CCCc3ccccc32)c(C)c1 (centres undefined) | 10.0 | -8.2 | -4.1 | 1.2 | -19.4 | 1
O=C1c2ccccc2C(Nc2ccccc2)N1c1cccnc1 (centres undefined) | -10.9 | 9.7 | 69.7* | 0.9 | 14.3 | 0.3
C=CCNC(=S)NNC(=O)C(CCC(C)C)CC(C)(C)O (centres undefined) | 9.8 | -6.9 | -7.2 | 1.1 | -6.0 | 1.1
Cc1ccc(CC(=O)NC(C)CCc2ccccc2)cc1 (centres undefined) | 8.7 | -5.5 | 37.4 | 0.3 | 71.4* | 0.6
O=C(NCCN1CCCC1)C1COc2ccccc2O1 (centres undefined) | -7.8 | 13.6 | 22.9 | 1 | -4.0 | 0.8
SMILES | sEH inhibitor | sEH act | CYP2C19 inhib | CYP2C9 act | CYP2C9 inh | CYP2C19 activ
CCN1CCN(S(=O)(=O)c2cc(C)c(OC)cc2C)CC1 | -9.9 | 15.5 | 28.2 | 1.7 | -74.3 | 0.7
O=C1NCCc2c1[nH]c1ccccc21 | 5.7 | -4.2 | -11.3 | 1.1 | -8.9 | 1.1
CN(Cc1ccccc1)c1nc2c(c(=O)[nH]c(=O)n2C)n1CCOc1ccccc1 | 2.1 | -4.9 | 34.4 | 0.5 | 53.9* | 0.7
COc1ccc(-c2nnc(SCc3nc4ccccc4s3)n2C(C)C)cc1 | 4.5 | -5.3 | 92.8* | 0.6 | 39.1 | 0.1
CC(=O)N1CCN(c2ccc(NCc3ccccc3)cc2)CC1 | -8.9 | 8.4 | 9.7 | 0.8 | 23.8 | 0.9
Cn1c(=O)[nH]c(=O)c2c1nc(NCCCn1ccnc1)n2CCOc1ccccc1 | 5.7 | -7.4 | 98.7* | 0 | 98.1* | 0
OCCn1c(-c2ccc3c(c2)OCO3)csc1=Nc1ccccc1 | -5.8 | 5.3 | 96.1* | 0.1 | 86.6* | 0
COc1cc(C(=O)Nc2sc3c(c2C(=O)NCc2ccco2)CCCC3)cc(OC)c1OC | -13.9 | 10.0 | 61.1* | 0.2 | 76.4* | 0.4
COc1ccc(CNC(=O)COC(=O)c2cc(-c3ccco3)nc3ccccc23)cc1 | 10.3 | -10.7 | 0.4 | 0.6 | 38.5 | 1
COc1ccc(CN2CCN(S(=O)(=O)c3ccc(NC(C)=O)cc3)CC2)cc1OC | -19.9 | 17.1 | 33.8 | 0.5 | 49.3 | 0.7
Nn1c(SCc2cccc3ccccc23)nnc1-c1ccco1 | -17.8 | 16.2 | 35.6 | 2.6* | -164.5 | 0.6
COC(=O)c1cc(S(=O)(=O)N2CCC(C)CC2)ccc1F | 0.1 | -3.5 | 88.0* | 0.7 | 32.8 | 0.1
Cc1cccc(NC(=O)Cc2ccc(F)cc2)c1 | 1.3 | -6.7 | 96.1* | 0.4 | 58.0* | 0
CC(C)CCNC(=O)CN(Cc1ccc2c(c1)OCO2)C(=O)Cn1nnc(-c2cccs2)n1 | 22.8 | -23.1 | 47.7 | 0.1 | 91.7* | 0.5
CS(=O)(=O)N(CCc1ccccc1)CC(N)=O | -1.8 | 1.1 | 6.4 | 1 | 2.7 | 0.9
CCn1cc(C(=O)N2CCOCC2)c(=O)c2cc(S(=O)(=O)N(C)C3CCCCC3)ccc21 | / | / | -22.6 | 1.1 | -6.8 | 1.2
Cn1c(=O)c2c(nc(SCc3nn[nH]n3)n2Cc2ccccc2F)n(C)c1=O | 4.6 | 0.2 | / | / | / | /
CCC(=O)N(C)/C=C1\Sc2ccccc2C1=O | 9.7 | -7.0 | 20.2 | 0.9 | 10.0 | 0.8
CCn1c(SCC#N)nc2c(c1=O)C1(CCCC1)Cc1ccccc1-2 | 0.3 | -0.2 | 59.6* | 0.1 | 88.8* | 0.4
O=C(c1ccccc1)c1c[nH]c2cc3c(cc2c1=O)OCCO3 | -3.4 | 3.6 | / | / | / | /
Cc1c(C(=O)OCC(C)C)[nH]c2c1C(=O)CC(c1ccco1)C2 (centres undefined) | 1.5 | -1.5 | 10.0 | 0.6 | 37.6 | 0.9
COc1ccc(OC)c(/C=N/NC(=O)CC2C(=O)NN=C2C)c1 (centres undefined) | -7.0 | 8.0 | -11.2 | 1 | -4.8 | 1.1
CC(C)c1cc(N2CCN(C(=O)c3ccco3)CC2)n2c(nc3ccccc32)c1C#N | -8.5 | 7.4 | 62.6* | 0.3 | 73.5* | 0.4
CC(c1ccccc1)N1C(=O)c2ccccc2C1O (centres undefined) | 4.5 | -7.0 | 66.0* | 0.9 | 7.6 | 0.3
